Source: PubChem
In the library only some 12% were active in any assay of this set; here they are far more common.
Sm TGR inh: S. mansoni TGR enzyme inhibition; Potency, µM (doses to about 114 µM), most hits filed as inhibitors; purified TGR, DTNB reduction, TNB absorbance 405 nm; 360,000 tested, 3% active; AID 485364; Q962Y6; note: nearly all actives have a fitted effect of over 60% in size
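Kinetic colorimetric format: TGR-catalysed, NADPH-driven DTNB reduction monitored via TNB absorbance. Enzyme dispensed at 20 nM; compound exposure 15 min at room temperature before reaction start.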
AmpC inh detg: inhibitors of E. coli AmpC beta-lactamase with detergent; P00811; AmpC hydrolysis of nitrocefin, absorbance 480 nm, 0.01% Triton; Potency, µM (titrated, usually from 114 µM), usual class: inhibitors; 370,000 tested, 0.041% active; AID 485294; note: nearly all actives have a fitted effect of over 25% in size
Target sequence (P00811 whole entry, looked up): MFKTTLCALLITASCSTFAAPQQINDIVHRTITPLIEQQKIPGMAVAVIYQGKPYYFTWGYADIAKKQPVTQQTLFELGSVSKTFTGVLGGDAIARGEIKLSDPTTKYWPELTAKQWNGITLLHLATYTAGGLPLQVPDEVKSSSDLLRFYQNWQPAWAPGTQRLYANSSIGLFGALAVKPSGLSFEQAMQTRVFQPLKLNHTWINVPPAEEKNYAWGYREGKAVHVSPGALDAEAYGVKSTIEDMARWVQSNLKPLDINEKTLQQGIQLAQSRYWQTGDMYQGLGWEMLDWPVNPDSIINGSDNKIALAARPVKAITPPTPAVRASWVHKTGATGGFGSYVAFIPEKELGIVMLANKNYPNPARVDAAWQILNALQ
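20 mM phosphate pH 7.0 + 0.01% (detergent screen) or 0.0001% Triton X-100; 5.3 nM AmpC reagent; cpd preinc 15 min RT; nitrocefin (800 uM stock) to start; A480 q20 s × 4 min; Activity was normalised to no-enzyme and no-compound control wells.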
Pf growth 96h: inhibits malaria parasite growth, 96 h; P. falciparum luciferase reporter growth, 96 h; Potency, µM (top dose mostly 28.7 µM), most hits filed as inhibitors; 320,000 tested, 6.9% active; AID 504834
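Two parasite generations (96 h, 37 C, 5% CO2) of compound exposure in infected erythrocytes (0.05% parasitemia, 2% hematocrit). Luciferase-reporter P. falciparum; decreased luminescence indicates inhibited growth, aimed at apicoplast-acting delayed death.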
SARS PLP yeast: SARS-CoV PLP inhibition in yeast; Potency, µM (series often up to 32.9 µM), usual class: activators; AID 485353; S. cerevisiae expressing SARS-CoV PLpro, growth rescue; 330,000 tested, 0.19% active; calls by dose curve; note: nearly all actives have a fitted effect of over 55% in size
Pf growth 48h: inhibits P. falciparum growth in the first generation, 48 h; 310,000 tested, 5.9% active; Potency, µM (series often up to 28.7 µM), most hits filed as inhibitors; P. falciparum luciferase growth in erythrocytes, 48 h
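Parasite viability was followed by luminescence of a genomically integrated firefly luciferase. Cultures held 0.1% parasitemia at 2% hematocrit (final), incubated under 5% CO2 at 37 C.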
AmpC no deterg: blocks E. coli AmpC beta-lactamase in detergent-free assay. 330,000 tested, 0.52% active. Potency, µM (top dose mostly 57.1 µM), usual class: inhibitors. P00811. AmpC nitrocefin hydrolysis, absorbance 480 nm, 0.0001% Triton; note: nearly all actives have a fitted effect of over 20% in size
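AmpC (5.3 nM in the dispensed reagent) in 20 mM phosphate pH 7.0 with 0.01% (detergent screen) or 0.0001% Triton X-100 was preincubated with compounds for 15 min at room temperature. Nitrocefin was then added from an 800 uM solution, and hydrolysis was followed at 480 nm.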
Hits are given with their value; . = inactive; ? = inconclusive; / = no result shown. Unless noted, calls come from the whole dose curve; as a rule, active = well fitted curve in the direction sought with a large enough effect; inconclusive = small, poorly fitted or top-dose-only effect, or another doubt; inactive = no such curve, though single readings can be large; an effect the other way counts as inactive or inconclusive.

SMILES	Sm TGR inh	AmpC inh detg	Pf growth 96h	SARS PLP yeast	Pf growth 48h	AmpC no deterg
COc1ccccc1-c1nc2c(c(SCC(=O)N3CCCCC3)n1)Cc1c(CO)cnc(C)c1O2	?	.	1.65µM	.	10.4µM	.
CCOc1ccc(S(=O)(=O)N2CCN(c3cc(Cl)ccc3Cl)CC2)c2ccccc12	.	.	/	/	/	/
Cc1cc(C)c(C)c(S(=O)(=O)N2CCC(C(=O)N3CCCC3)CC2)c1C	.	.	12µM	.	12µM	.
CCC12CN3CC(CC)(CN(C1)C3c1ccc(OC(C)C)cc1)C2=O (centres undefined)	.	.	4.65µM	.	?	.
CCOC(=O)C1CCN(S(=O)(=O)c2ccc(NC(C)=O)c(Cl)c2)CC1	.	.	.	.	.	.
Cc1ccc2[nH]c3c(c2c1)CN(C(=O)CN1CCN(C(=O)c2ccco2)CC1)CC3	.	.	?	.	.	.
[S-]C(=Nc1ccc(Cl)cc1)N[n+]1ccccc1	.	.	.	.	.	.
CC(C)(C)C(=O)CSc1nc2ccsc2c(=O)n1Cc1ccccc1Cl	.	.	/	/	/	/
Cn1c(=O)c2c(nc(Br)n2Cc2nnc(N)s2)n(C)c1=O	?	?	.	.	.	.
O=C(CSc1nnc(-c2ccco2)c(-c2ccco2)n1)Nc1ccccc1	1.8µM	.	.	.	.	.
COc1cc(/C=C2\S/C(=N/S(=O)(=O)Cc3ccccc3)NC2=O)c([N+](=O)[O-])cc1OC	.	.	8.3µM	.	?	.
Cc1cc(C)nc(SCC(=O)Nn2cnnc2)n1	.	.	.	.	.	.
CS(=O)(=O)N1CCC(n2c(C(F)(F)F)nc3cccnc32)CC1	.	.	/	/	/	/
CC(Oc1ccc(Cl)cc1)C(=O)Nc1ccc(S(=O)(=O)N2CCOCC2)cc1 (centres undefined)	.	.	.	.	13µM	.
COc1ccc(C2CC(c3ccccc3)=NN2C(=S)Nc2ccccc2)cc1 (centres undefined)	.	.	?	.	?	.
S=C(NC1CCCCC1)N1CCN(c2ccccn2)CC1	.	.	12µM	.	.	.
CCC1C(=NO)C(CC)C(c2ccccc2)NC1c1ccccc1 (centres undefined)	/	.	.	.	12µM	.
COc1ccccc1C1C(C(C)=O)=C(C)N=c2s/c(=C\c3cc(OC)c(OC)c(OC)c3)c(=O)n21 (centres undefined)	.	?	?	.	9.3µM	.
COc1ccc(-c2cc3nc(C)cc(-c4ccc(OC)cc4)n3n2)cc1	.	.	?	.	?	.
COc1ccc(/C=C/C(=O)OCC(=O)NC(=O)NC(C)(C)C)cc1	.	.	.	.	.	.
O=C(c1ccc2c(c1)OCCCO2)c1cccs1	.	.	.	.	.	.
CCCCn1c(=NC(=O)c2ccco2)c(C(=O)OCC)cc2c(=O)n3cccc(C)c3nc21	.	.	5.9µM	.	12µM	.
C=CCN(c1ccc(C(=O)NCCSc2ccccc2)cc1)S(C)(=O)=O	.	.	14.7µM	.	.	.
C=CCSc1nnc2c(n1)OC=Nc1ccc(Br)cc1-2	7.9µM	.	?	.	.	.
COc1cc(-c2cc(C(=O)NCc3ccco3)c3ccccc3n2)cc(OC)c1OC	.	.	10µM	.	?	.
COCCN=c1scc(-c2ccc3c(c2)NC(=O)CO3)n1/N=C(\C)c1ccc(O)cc1	.	.	?	.	10.4µM	.
COc1cc([N+](=O)[O-])ccc1NC(=O)N1CCC2(CC1)Nc1cc(F)ccc1-n1cccc12	.	.	/	/	/	/
COc1cccc(N2CCN(C(=O)c3cc4c(OC)c(OC)c(OC)cc4[nH]3)CC2)c1	.	.	7.4µM	.	/	.
Cc1ccc(C(=O)N/N=C\c2ccc([N+](=O)[O-])s2)cn1	?	?	0.33µM	.	4.1µM	.
CCC(C)[C@@H](N)C(=O)N/N=C/c1ccc2ncccc2c1 (some centres undefined)	.	.	12µM	.	?	.
